PubChem BioAssay (NCI)
This is part of a sample that, as a whole, favours compounds with a hit. Of some 83,000 tested, about 20% had one in any assay.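 Activity criterion: percent growth below 10, measured after cells in 96-well plates were exposed to a single compound concentration for 48 hours.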 The source made the active and inactive calls.

Tests used:
Test in all cases: NCI-60 one-dose screen, 48 h (100 = growth as untreated, 0 = no growth, -100 = all killed)
Conditions in all cases: 10 µM
SN12C renal = test system: SN12C renal
UO-31 renal = test system: UO-31 renal
TK-10 renal = test system: TK-10 renal
ACHN renal = test system: ACHN renal
CAKI-1 renal = test system: CAKI-1 renal
A498 renal = test system: A498 renal
CCRF-CEM leukemia = test system: CCRF-CEM leukemia
MOLT-4 leukemia = test system: MOLT-4 leukemia
SR leukemia = test system: SR leukemia

Measured: growth

CSc1nn(-c2ccccc2)c2ncnc(Oc3ccccc3)c12
active: UO-31 renal 7.79%
inactive: SN12C renal 86.2% | TK-10 renal 106% | ACHN renal 106% | CAKI-1 renal 88.7% | A498 renal 138% | CCRF-CEM leukemia 89.6% | MOLT-4 leukemia 97.3% | SR leukemia 84%

O=C(Nc1cccc(-n2cc(-c3ccncc3)c(-c3ccc(O)c(Cl)c3)n2)c1)c1cccc(C(F)(F)F)c1
inactive: SN12C renal 49.9% | UO-31 renal 15.8% | TK-10 renal 46.9% | ACHN renal 29.6% | CAKI-1 renal 12.2% | A498 renal 57.7% | CCRF-CEM leukemia 19.8% | MOLT-4 leukemia 29.8% | SR leukemia 18.4%

COc1cc(Nc2ccnc(NCCCNc3ccnc4cc(Cl)ccc34)n2)cc(OC)c1
inactive: SN12C renal 22.6% | A498 renal 14.9%
active: UO-31 renal -74.8% | TK-10 renal -63.4% | ACHN renal -58.1% | CAKI-1 renal -3.88% | CCRF-CEM leukemia -5.06% | MOLT-4 leukemia -39.6% | SR leukemia -21.6%

O=C(Nc1ccccc1)Nc1cccc(-n2cc(-c3ccncc3)c(-c3ccc(O)c(Cl)c3)n2)c1
inactive: SN12C renal 59.1% | UO-31 renal 26.9% | TK-10 renal 88.8% | ACHN renal 43.1% | CAKI-1 renal 30.1% | A498 renal 82.5% | CCRF-CEM leukemia 29.9% | MOLT-4 leukemia 38.3% | SR leukemia 11.9%

COC(=O)C1=NNC(=S)N(c2cc(C)[nH]n2)C(=O)C1
inactive: SN12C renal 96.3% | UO-31 renal 76.5% | TK-10 renal 114% | ACHN renal 107% | CAKI-1 renal 92.5% | A498 renal 81.8% | CCRF-CEM leukemia 91.8% | MOLT-4 leukemia 84.1% | SR leukemia 86.3%

CC(=O)C1CCC2C3CC(F)C4=CC(=O)CCC4(C)C3C(O)CC12C (configuration not stated)
inactive: SN12C renal 92% | UO-31 renal 75.8% | TK-10 renal 122% | ACHN renal 99.7% | CAKI-1 renal 96.1% | A498 renal 116% | CCRF-CEM leukemia 93.6% | MOLT-4 leukemia 85.8% | SR leukemia 92.9%

Cc1ncc(-c2ccoc2)c(NC2CCCCCC2)n1
inactive: SN12C renal 98.5% | UO-31 renal 71.7% | TK-10 renal 109% | ACHN renal 99.6% | CAKI-1 renal 94.4% | A498 renal 105% | CCRF-CEM leukemia 107% | MOLT-4 leukemia 84% | SR leukemia 96.1%

CCOC(=O)N/N=C\C(C)=N\NC(=O)OCC
inactive: SN12C renal 94.6% | UO-31 renal 85.1% | TK-10 renal 98.8% | ACHN renal 99.4% | CAKI-1 renal 90.1% | A498 renal 103% | CCRF-CEM leukemia 93.6% | MOLT-4 leukemia 101% | SR leukemia 96.6%

CCCCCCCCCCCCCCCC(=O)OC1[C@@H](OC(=O)CCCCCCCCCCCCCCC)[C@@H](C(=O)N[C@@H](CCCCN)C(=O)OC)O[C@H]1n1cnc2c(=O)[nH]c(NC(=O)C(C)C)nc21 (some centres not stated)
inactive: SN12C renal 105% | UO-31 renal 87.1% | TK-10 renal 101% | ACHN renal 102% | CAKI-1 renal 94% | A498 renal 98.1% | CCRF-CEM leukemia 86% | MOLT-4 leukemia 93.4%
active: SR leukemia 9.69%

COc1ccc(-c2cc(/C=C/C(=O)c3cc(OC)c(OC)c(OC)c3)[nH]n2)cc1OC
active: SN12C renal 8.28% | UO-31 renal -92.1% | TK-10 renal -33.2% | ACHN renal -61.9% | CAKI-1 renal 4.66% | A498 renal -2.03% | CCRF-CEM leukemia 4.09% | MOLT-4 leukemia 3.41% | SR leukemia 3.11%

Clc1ccc(/C=C2\CCCC3=C2N=C2SC=NN2C3c2ccc(Cl)cc2)cc1 (configuration not stated)
inactive: SN12C renal 104% | UO-31 renal 86.5% | TK-10 renal 112% | ACHN renal 103% | CAKI-1 renal 106% | A498 renal 81.7% | CCRF-CEM leukemia 86.6% | MOLT-4 leukemia 99% | SR leukemia 76.3%

CCCCCCN1CCN(Cc2ccc(N(CC)CC)cc2)C(=O)C1=O
inactive: SN12C renal 50.8% | UO-31 renal 34.8% | TK-10 renal 25.4% | ACHN renal 52.4% | CAKI-1 renal 41.6% | MOLT-4 leukemia 19.1%
active: A498 renal -4.48% | CCRF-CEM leukemia 9.18% | SR leukemia 3.37%

COc1cc(NC(=O)CCSc2nc3ccc(Cl)cc3c(=O)n2Cc2ccccc2)cc(OC)c1OC
inactive: SN12C renal 80% | UO-31 renal 74.1% | TK-10 renal 109% | ACHN renal 45.9% | CAKI-1 renal 63.7% | A498 renal 33.5% | CCRF-CEM leukemia 78.1% | MOLT-4 leukemia 60.6% | SR leukemia 66.5%

COc1ccc2c(c1)O/C(=C\c1ncc([N+](=O)[O-])n1C)C2=O
active: SN12C renal -8.55% | UO-31 renal -39.2% | TK-10 renal -27.3% | ACHN renal 0.77% | CAKI-1 renal -26.7% | A498 renal -77.7% | CCRF-CEM leukemia 4.88% | MOLT-4 leukemia 2.86% | SR leukemia 7.55%

Nc1c(C(=O)Nc2ccccc2)sc2nc3c(cc12)C(O)CCC3 (configuration not stated)
inactive: SN12C renal 39.6% | UO-31 renal 49.4% | TK-10 renal 69.8% | ACHN renal 48.2% | CAKI-1 renal 41.4% | CCRF-CEM leukemia 14.2% | MOLT-4 leukemia 11.9%
active: A498 renal -10.1% | SR leukemia 7.36%

CN(C)c1ccc(/C=C/C=N/NC(=O)c2cc(O)c(O)c(O)c2)cc1
inactive: SN12C renal 105% | UO-31 renal 65.9% | TK-10 renal 101% | ACHN renal 76.8% | CAKI-1 renal 93.4% | A498 renal 88.1% | CCRF-CEM leukemia 16.1% | MOLT-4 leukemia 48% | SR leukemia 32.9%

CCCC#CCN(CC)CC
inactive: SN12C renal 95.8% | UO-31 renal 83.5% | TK-10 renal 99.2% | ACHN renal 106% | CAKI-1 renal 88.2% | A498 renal 105% | CCRF-CEM leukemia 95% | MOLT-4 leukemia 109% | SR leukemia 101%

COc1ccc(/C=C2/CN(C(=O)c3ccccc3F)C/C(=C\c3ccc(OC)cc3)C2=O)cc1
inactive: SN12C renal 65.7% | UO-31 renal 46.1% | TK-10 renal 130% | ACHN renal 65.2% | CAKI-1 renal 67.6% | A498 renal 122% | MOLT-4 leukemia 23.5%
active: CCRF-CEM leukemia 4.22% | SR leukemia -23.2%

CCN(CC)CCSCCN(CC)CC
inactive: SN12C renal 101% | UO-31 renal 97.1% | TK-10 renal 103% | ACHN renal 99% | CAKI-1 renal 98% | A498 renal 89.4% | CCRF-CEM leukemia 91.9% | MOLT-4 leukemia 105% | SR leukemia 98.5%

CCCCCCN1C(=O)C2=C(c3ccc(Cl)cc3)Nc3c(c(C)nn3-c3ccccc3)C2c2ccccc21 (configuration not stated)
inactive: SN12C renal 91.2% | UO-31 renal 79.2% | TK-10 renal 107% | ACHN renal 97.1% | CAKI-1 renal 74.5% | A498 renal 87.5% | CCRF-CEM leukemia 85.8% | MOLT-4 leukemia 73.4% | SR leukemia 76.3%

COc1ccc(-c2nn(-c3cccc(NC(=O)c4ccc(N5CCOCC5)c(C(F)(F)F)c4)c3)cc2-c2ccncc2)cc1Cl
inactive: SN12C renal 85.2% | UO-31 renal 40.9% | TK-10 renal 82.8% | ACHN renal 60.3% | CAKI-1 renal 47.9% | A498 renal 60% | CCRF-CEM leukemia 38.3% | MOLT-4 leukemia 42.1% | SR leukemia 27.2%

COc1cc(-c2cc(/C=C3\C(=O)Nc4ccc(Cl)cc43)[nH]n2)cc(OC)c1OC
active: SN12C renal 7% | UO-31 renal 9.62% | MOLT-4 leukemia -4.3%
inactive: TK-10 renal 27.5% | ACHN renal 23.9% | CAKI-1 renal 17.5% | A498 renal 41.1% | CCRF-CEM leukemia 10.7% | SR leukemia 20.4%

CCCCCCc1cc(N=Nc2ccc(S(=O)(=O)Nc3cc(C)nc(C)n3)cc2)c(O)cc1O
inactive: SN12C renal 97.2% | UO-31 renal 74.5% | TK-10 renal 107% | ACHN renal 99.1% | CAKI-1 renal 98.9% | A498 renal 98.7% | CCRF-CEM leukemia 94.8% | MOLT-4 leukemia 88.7% | SR leukemia 91.9%

COc1cc2cc3c(nc2cc1OC)CCN3Cc1ccc(NC(=O)c2ccc(Cl)c(C(F)(F)F)c2)cc1
inactive: SN12C renal 91.3% | UO-31 renal 71.9% | TK-10 renal 131% | ACHN renal 84.7% | CAKI-1 renal 84.3% | A498 renal 130% | CCRF-CEM leukemia 91% | MOLT-4 leukemia 56.8% | SR leukemia 70.6%

Fc1cc(C(F)(F)F)ccc1-c1cncnc1NC1CCCCCC1
inactive: SN12C renal 89.7% | UO-31 renal 79.9% | TK-10 renal 113% | ACHN renal 91.5% | CAKI-1 renal 85.5% | A498 renal 49.6% | CCRF-CEM leukemia 91.2% | MOLT-4 leukemia 98.1% | SR leukemia 118%

N=C(N)c1ccc(-c2ccc(-c3ccco3)o2)cc1
active: SR leukemia -17.8%
inactive: SN12C renal 69.3% | UO-31 renal 55% | TK-10 renal 109% | ACHN renal 79.4% | CAKI-1 renal 54.5% | A498 renal 33.3% | CCRF-CEM leukemia 60.7% | MOLT-4 leukemia 31.3%

Cc1cc2c(C)c3cc(C)c(N)cc3nc2cc1N
inactive: SN12C renal 12.5% | CAKI-1 renal 14.8%
active: UO-31 renal 7.87% | TK-10 renal -4.14% | ACHN renal 9.76% | A498 renal -5.82% | CCRF-CEM leukemia 6.08% | MOLT-4 leukemia -7.23% | SR leukemia -24.3%

CC/C(=C(/c1ccc(OCCN(C)C)cc1)c1ccc(OC(=O)CCCCC(=O)c2c(C)[nH]c(/C=C3\N=C(c4ccc[nH]4)C=C3OC)c2C)cc1)c1ccccc1
inactive: SN12C renal 62.3% | UO-31 renal 45.4% | TK-10 renal 103% | ACHN renal 67.1% | CAKI-1 renal 47.6% | A498 renal 75.7% | MOLT-4 leukemia 26.7% | SR leukemia 45.3%
active: CCRF-CEM leukemia 9.97%
